Data reported in PMC5540273 (PLoS ONE, 2017).
Where two headings read alike, the source gives them in different places.

How the values were obtained:
Details in all cases: n = 1
MEK2 = system: T1, MEK2
T1 construct: gene MAP2K2

MEK3 = system: T2, MEK3
T2 construct: gene MAP2K3

MEK4 = system: T3, MEK4
T3 construct: gene MAP2K4

MEK5 = system: T4, MEK5
T4 construct: gene MAP2K5

MEK6 = system: T5, MEK6
T5 construct: gene MAP2K6

MELK = system: MELK
MERTK = system: MERTK
MET = system: MET
MINK = system: T6, MINK
T6 construct: gene MINK1

MKK7 = system: MKK7
[1] = concentration: 1 μM, replicates: in singlicate
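Also: KINOMEscan kinase panel screen.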

SMILES | %Inh (MEK2; [1]) | %Inh (MEK3; [1]) | %Inh (MEK4; [1]) | %Inh (MEK5; [1]) | %Inh (MEK6; [1]) | %Inh (MELK; [1]) | %Inh (MERTK; [1]) | %Inh (MET; [1]) | %Inh (MINK; [1]) | %Inh (MKK7; [1]) | %Inh (MEK2; 1 µM) | %Inh (MEK3; 1 µM) | %Inh (MEK4; 1 µM) | %Inh (MEK5; 1 µM) | %Inh (MEK6; 1 µM) | %Inh (MELK; 1 µM) | %Inh (MERTK; 1 µM) | %Inh (MET; 1 µM) | %Inh (MINK; 1 µM) | %Inh (MKK7; 1 µM)
Clc1cc(Cl)cc(Nc2ccnc(Nc3cc(Cl)cc(Cl)c3)n2)c1 [GSK175726] | 0% | 0% | 0% | 49% | 3% | 8% | 0% | 0% | 18% | 13% | – | – | – | – | – | – | – | – | – | –
Cc1cc(-c2ccc3c(c2)CC[C@@H](N[C@@H](C)c2ccccc2)C3)cnc1N.Cl [GW412617] | 12% | 0% | 34% | 55% | 0% | 36% | 26% | 0% | 40% | 1% | – | – | – | – | – | – | – | – | – | –
O=c1cc(N2CCOCC2)nc2n(Cc3cccc(Cl)c3Cl)ccn12 [GSK2286295] | 0% | 0% | 6% | 13% | 0% | 0% | 29% | 0% | 6% | 0% | – | – | – | – | – | – | – | – | – | –
COc1cccc(NC(=O)NC2CCN(c3ccnc(Nc4ccc(F)cc4)n3)C2)c1 (centres unmarked) [GSK1379721] | 22% | 0% | 26% | 86% | 0% | 8% | 14% | 0% | 0% | 0% | – | – | – | – | – | – | – | – | – | –
Cc1cccc(-c2nc(-c3ccc(S(C)(=O)=O)cc3)sc2-c2ccnc(NCCc3ccccc3)c2)c1 | 7% | 0% | 25% | 0% | 8% | 0% | 0% | 0% | 0% | 0% | – | – | – | – | – | – | – | – | – | –
Cc1cccc(-c2nc(Nc3ccncc3)c3ccccc3n2)n1 [GW855857] | 25% | 0% | 0% | 14% | 0% | 11% | 9% | 25% | 33% | 0% | – | – | – | – | – | – | – | – | – | –
CS(=O)(=O)c1ccc(-c2c(-c3ncn[nH]3)sc(N3CCOCC3)c2C#N)cc1 | 0% | 0% | 0% | 16% | 0% | 5% | 0% | 0% | 21% | 10% | – | – | – | – | – | – | – | – | – | –
Cc1ccc(NC(=O)Nc2cccc(Cl)c2)cc1-c1ccc(C(=O)Nc2ccncc2)cc1 [GSK1398468] | 0% | 0% | 38% | 11% | 0% | 0% | 0% | 0% | 14% | 30% | – | – | – | – | – | – | – | – | – | –
Cc1ccc(C(=O)Nc2ccc(Nc3ccnc4cc(-c5ccccn5)ccc34)cc2O)cc1.Cl [GW440146] | 0% | 0% | 19% | 100% | 0% | 0% | 33% | 0% | 36% | 0% | – | – | – | – | – | – | – | – | – | –
COc1ccc(Nc2nccc(NCCNC(=O)Nc3ccccc3F)n2)cc1 [GSK1379901] | 8% | 0% | 11% | 56% | 0% | 0% | 24% | 0% | 11% | 55% | – | – | – | – | – | – | – | – | – | –
O=C(Nc1ccccc1)Nc1cccc(Oc2ccc3nccn3n2)c1 | 0% | 0% | 0% | 37% | 0% | 0% | 4% | 0% | 13% | 0% | – | – | – | – | – | – | – | – | – | –
NC(=O)c1nnc2ccccc2c1N | 47% | 46% | 17% | 34% | 0% | 9% | 0% | 16% | 38% | 0% | – | – | – | – | – | – | – | – | – | –
Cc1ccccc1-n1cnc2c(N)ncnc21 [SKF-97510] | 0% | 0% | 0% | 0% | 20% | 0% | 7% | 0% | 0% | 0% | – | – | – | – | – | – | – | – | – | –
Cc1nnc(-c2ccc3occ(-c4ccc(S(C)=O)cc4)c3c2)[nH]1 (centres unmarked) | 1% | 19% | 37% | 42% | 0% | 0% | 13% | 5% | 17% | 18% | – | – | – | – | – | – | – | – | – | –
Cn1ccc2ncnc(Oc3ccc(NC(=O)Nc4ccccc4)cc3)c21 | 20% | 20% | 0% | 39% | 0% | 16% | 0% | 28% | 16% | 20% | – | – | – | – | – | – | – | – | – | –
Cl.NC(=O)c1cccc(Nc2nccc(Nc3ccc(Oc4cccc(Cl)c4)c(Cl)c3)n2)c1 [GW659008] | 14% | 0% | 22% | 99.7% | 0% | 0% | 33% | 37% | 0% | 0% | – | – | – | – | – | – | – | – | – | –
Cc1ccc(NC(=O)Nc2cccc(C(F)(F)F)c2)cc1 [GSK955403] | – | – | – | – | – | – | – | – | – | – | 3% | 15% | 0% | 0% | 26% | 15% | 29% | 0% | 0% | 0%
